Laboratory results taken from PubChem BioAssay (Tox21).
Values joined by “and” are separate entries in the source; they are usually repeats but may differ in a detail not shown here. Equal values may be shown once. Records with an inconclusive call do not appear. Entries that show only a call come without a potency. A structure can be active in one record and inactive in another. Active and inactive are the calls of the source. Unless noted, calls follow the shape of the dose curve; as a rule, active = well fitted curve in the direction sought with a large enough effect in the repeat runs; inconclusive = weak or mixed curves; inactive = no such curve, though single readings can be large; an effect the other way counts as inactive or inconclusive.

Columns and labels:
[1] = qHTS assay to identify small molecule agonists of the constitutive androstane receptor (CAR) signaling pathway - cell viability counter screen (AID 1224836); also: nearly all actives have a fitted effect of over 45% in size; also: potency is read from the fitted curve at half-maximal effect
Outline: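 HepG2 cells stably carrying hCAR and a CYP2B6-2.2kb reporter were plated 4 h, then given compounds at 15 concentrations plus PK11195 (final 0.75 uM). After 23 h at 37 C, viability was read by CellTiter-Fluor fluorescence.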

[2] = qHTS assay to identify small molecule antagonists of the constitutive androstane receptor (CAR) signaling pathway - cell viability counter screen (AID 1224837); also: nearly all actives have a fitted effect of over 45% in size; also: potency is read from the fitted curve at half-maximal effect
Outline: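 HepG2-CYP2B6-hCAR cells, 2500/well, 4 hr pre-incubation; compound titration, 15 conc.; CITCO 50 nM final; 23 hr, 37 C/5% CO2; CellTiter-Fluor, fluorescence intensity.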

[3] = qHTS assay to identify small molecule antagonists of the estrogen related receptor signaling pathway with the pleiotropic PPARgamma coactivator (PGC) from Tox21 10K library - cell viability counter screen (AID 1224840; active = well fitted cell-killing curve with a large enough effect in the repeat runs, not every such curve was filed as active; also: nearly all actives have a fitted effect of over 40% in size; also: potency is read from the fitted curve at half-maximal effect)
Outline: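 PGC/ERR cells, 2,000/well; 6 h pre-incubation 37 C/5% CO2; cpd in DMSO via pin tool; 17.5 h 37 C; CellTiter-Fluor, 30 min; fluorescence.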

[4] = qHTS assay to identify small molecule agonists of the hypoxia (HIF-1) signaling pathway - cell viability counter screen (AID 1224844; calls by dose curve; also: nearly all actives have a fitted effect of over 50% in size; also: potency is read from the fitted curve at half-maximal effect)
Outline: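 ME-180 HRE-bla cells, 2,000/well, 0.5% dialyzed FBS; 5 hr settle, 17 hr compound at 37C/5% CO2; CCF4-AM reporter read first, then CellTiter-Glo luminescence after 30 min RT.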

[5] = qHTS assay to identify small molecule agonists of H2AX (AID 1224845; active = well fitted activation curve with a large enough effect in the signal ratio in the repeat runs, not every such curve was filed as active; the % refers to the signal ratio)
Outline: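 Phospho-H2AX Ser139 measured by HTRF (ex 320 nm; em 665 and 620 nm) after 24 hr antibody incubation. Compounds, 15 concentrations, 0.76% DMSO, were applied to CHO-K1 cells for 3hr at 37C before lysis.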

[6] = qHTS assay to identify small molecule antagonists of the estrogen related receptor (ERR) signaling pathway from Tox21 library (AID 1224848); also: nearly all actives have a fitted effect of over 50% in size; also: potency is read from the fitted curve at half-maximal effect
Outline: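 Reading was by luminescence 30 min after ONE-Glo addition. Before that, ERR cells at 2,000 per well had rested 6 h at 37 C/5% CO2 and then received pin-tooled compounds in DMSO for 18 h at 37 C.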

[7] = qHTS assay to identify small molecule agonists of the estrogen related receptor (ERR) signaling pathway from Tox21 library (AID 1224849; calls by dose curve; also: nearly all actives have a fitted effect of over 15% in size); conditions: ERR reporter cell line, ONE-Glo luciferase, 18 h; at 92.4 µM (top of the series) unless noted
Outline: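 ERR cells, 6 h pre-incubation 37 C/5% CO2; cpd in DMSO pinned; 18 h 37 C; ONE-Glo added, 30 min RT; luminescence read. Agonist mode, qHTS.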

[8] = qHTS RealTime-Glo MT Cell Viability Assay in HEK293 cells - 32 hour (AID 1224868); also: nearly all actives have a fitted effect of over 50% in size; also: potency is read from the fitted curve at half-maximal effect
Outline: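 Nonlytic real-time viability readout: viable cells convert prosubstrate to NanoLuc substrate, giving luminescence proportional to live cell number. HEK293, 600 cells/well, compound added after 5 h, continuous culture at 37 C.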

[9] = A CellTox Green Cytotoxicity Assay to monitor cytotoxicity in HEK293 cells - 0 hour (AID 1224869); also: nearly all actives have a fitted effect of over 50% in size
Outline: (§1)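 Nonlytic real-time cytotoxicity: HEK293 + CellTox Green reagent plated, 5 h preincubation, pintool compound addition (23 nL in DMSO), 37 C for 40 h, fluorescence measured at successive time points.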

[10] = qHTS assay to identify small molecule agonists of H2AX - cell viability counter screen (AID 1224847; calls by dose curve; also: nearly all actives have a fitted effect of over 30% in size; also: potency is read from the fitted curve at half-maximal effect)
Outline: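 Wild-type CHO-K1 cells (10% FBS medium) were plated overnight at 37C, exposed to compounds at 15 concentrations for 3 hr at 37C (0.76% DMSO final), and viability was read as CellTiter-Glo luminescence after 30 min at room temperature.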

[11] = qHTS RealTime-Glo MT Cell Viability Assay in HepG2 cells - 24 hour (AID 1224867); also: nearly all actives have a fitted effect of over 50% in size; also: potency is read from the fitted curve at half-maximal effect
Outline: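 Luminescence read-out: viable HepG2 cells reduce a prosubstrate to a NanoLuc substrate, giving a signal proportional to live cell number. Reads taken at 0, 8, 16, 24, 32 and 40 h of compound exposure at 37 C.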

[12] = qHTS RealTime-Glo MT Cell Viability Assay in HepG2 cells - 40 hour (AID 1224870); also: nearly all actives have a fitted effect of over 50% in size; also: potency is read from the fitted curve at half-maximal effect
Outline: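 Real-time viability: cells seeded at 600 per well together with NanoLuc and cell-permeant prosubstrate, compounds added after 5 h incubation. Luminescence tracked at 0, 8, 16, 24, 32 and 40 h of exposure.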

[13] = A CellTox Green Cytotoxicity Assay to monitor cytotoxicity in HEK293 cells - 40 hour (AID 1224871); also: nearly all actives have a fitted effect of over 45% in size; also: potency is read from the fitted curve at half-maximal effect
Outline: as §1

[14] = molecular target: Thyrotropin receptor (Homo sapiens) (UniProt P16473); experiment: qHTS assay to identify small molecule agonists of the thyroid stimulating hormone receptor (TSHR) signaling pathway (AID 1224843; calls by dose curve; also: nearly all actives have a fitted effect of over 45% in size)
Outline: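 HEK293 cells stably bearing the thyrotropin receptor were plated at 800 cells/well and challenged with compound (30 min, RT). Accumulated cAMP was quantified via cAMP-d2 competing for cryptate-tagged antibody.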

[15] = qHTS assay to identify small molecule agonists of the hypoxia (HIF-1) signaling pathway (AID 1224846; active = well fitted activation curve with a large enough effect in the signal ratio in the repeat runs, not every such curve was filed as active; the % refers to the signal ratio)
Outline: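 Cell line: CellSensor HRE-bla ME-180; 2,000 cells/well; 0.5% dialyzed FBS; 5 h preincubation; DMSO compound pin transfer; 17 h, 37C, 5% CO2; CCF4-AM added; bla FRET signal scored for activation.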

[16] = molecular target: Nuclear receptor subfamily 1 group I member 3 (Homo sapiens) (UniProt Q14994); experiment: qHTS assay to identify small molecule antagonists of the constitutive androstane receptor (CAR) signaling pathway (AID 1224838); also: nearly all actives have a fitted effect of over 40% in size; also: potency is read from the fitted curve at half-maximal effect
Outline: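 HepG2-CYP2B6-hCAR cells; 4 h pre-incubation; cpd (15 conc) + CITCO 50 nM final; 24 h, 37 C/5% CO2; ONE-Glo, luminescence.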

[17] = molecular target: Nuclear receptor subfamily 1 group I member 3 (Homo sapiens) (UniProt Q14994); experiment: qHTS assay to identify small molecule agonists of the constitutive androstane receptor (CAR) signaling pathway (AID 1224839);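 also: HepG2 cells stably carrying human CAR and a CYP2B6 luciferase reporter; nearly all actives have a fitted effect of over 15% in size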
Outline: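 HepG2 cells stably expressing hCAR and a CYP2B6-2.2kb luciferase reporter were treated with compounds at 15 concentrations plus 0.75 uM PK11195 (final) for 24 h at 37 C; luminescence was read after ONE-Glo addition.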

[18] = qHTS assay to identify small molecule antagonists of the estrogen related receptor signaling pathway with the pleiotropic PPARgamma coactivator (PGC) from Tox21 10K library (AID 1224841; call rule not given here; also: potency is read from the fitted curve at half-maximal effect)
Outline: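 PGC/ERR cell line, 2,000 cells/well; 6 h pre-incubation 37 C/5% CO2; compounds (DMSO) pinned in; 18 h, 37 C; One-Glo, 30 min RT; luminescence.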

[19] = qHTS assay to identify small molecule agonists of the estrogen related receptor signaling pathway with the pleiotropic PPARgamma coactivator (PGC) from Tox21 10K library (AID 1224842); also: nearly all actives have a fitted effect of over 15% in size
Outline: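 Luminescence from One-Glo (30 min, room temperature) measured after PGC/ERR cells had 18 h at 37 C with pinned compound (23 nL in DMSO). Cells had been seeded at 2,000 per well and pre-incubated 6 h.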

Thyrotropin receptor (Homo sapiens), sequence (P16473 whole entry, looked up): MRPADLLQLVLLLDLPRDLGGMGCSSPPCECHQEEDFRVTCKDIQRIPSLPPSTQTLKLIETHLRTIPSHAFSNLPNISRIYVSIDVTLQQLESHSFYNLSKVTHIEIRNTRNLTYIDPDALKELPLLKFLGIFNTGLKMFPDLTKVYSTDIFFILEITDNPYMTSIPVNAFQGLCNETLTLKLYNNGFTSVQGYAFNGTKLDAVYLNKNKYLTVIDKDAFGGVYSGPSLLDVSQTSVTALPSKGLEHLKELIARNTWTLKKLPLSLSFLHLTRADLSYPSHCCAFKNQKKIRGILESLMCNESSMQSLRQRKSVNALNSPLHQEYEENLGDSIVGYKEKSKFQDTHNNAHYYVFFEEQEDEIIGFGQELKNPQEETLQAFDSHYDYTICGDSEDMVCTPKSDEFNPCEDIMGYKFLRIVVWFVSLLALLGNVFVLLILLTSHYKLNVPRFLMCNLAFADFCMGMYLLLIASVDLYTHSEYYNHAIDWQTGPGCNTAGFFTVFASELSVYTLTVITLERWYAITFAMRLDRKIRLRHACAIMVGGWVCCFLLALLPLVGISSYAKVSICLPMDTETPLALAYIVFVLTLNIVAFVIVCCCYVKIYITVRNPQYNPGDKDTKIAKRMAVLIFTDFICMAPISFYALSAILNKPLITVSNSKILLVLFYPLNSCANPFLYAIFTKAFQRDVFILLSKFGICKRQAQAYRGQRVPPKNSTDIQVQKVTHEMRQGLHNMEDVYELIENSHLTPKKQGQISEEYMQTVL
Nuclear receptor subfamily 1 group I member 3 (Homo sapiens), sequence (Q14994 whole entry, looked up): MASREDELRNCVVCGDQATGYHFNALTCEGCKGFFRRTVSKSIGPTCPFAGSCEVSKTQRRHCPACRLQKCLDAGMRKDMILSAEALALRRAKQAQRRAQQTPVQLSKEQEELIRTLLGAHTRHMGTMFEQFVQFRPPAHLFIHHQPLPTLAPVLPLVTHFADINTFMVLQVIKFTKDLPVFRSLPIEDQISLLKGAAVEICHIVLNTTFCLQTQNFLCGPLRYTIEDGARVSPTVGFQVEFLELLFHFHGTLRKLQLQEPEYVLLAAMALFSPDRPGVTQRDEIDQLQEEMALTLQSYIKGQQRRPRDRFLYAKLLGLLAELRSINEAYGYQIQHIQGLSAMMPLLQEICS

Row | SMILES | Potency [1] | Potency [2] | Potency [3] | Potency [4] | Potency [5] | Potency [6] | activity change, positive = activation [7] | Potency [8] | Potency [9] | Potency [10] | Potency [11] | Potency [12] | Potency [13] | Potency [14] | outcome [15] | Potency [16] | Potency [17] | Potency [18] | Potency [19]
1 | CC(C)(C)c1cc(/C=C2\SC(=N)NC2=O)cc(C(C)(C)C)c1O | inactive | inactive | 61.1 µM (active) | 54.9 µM (active) | inactive | 48.6 µM (active) | -57.9% (inactive) | 49 µM (active) | inactive | – | – | – | – | – | – | – | – | – | –
2 | CN(C)CCCN1c2ccccc2CCc2ccccc21 | 30.6 µM (active) | inactive | – | – | – | – | – | inactive | inactive | inactive | inactive | inactive | 43.6 µM (active) and inactive | – | – | – | – | – | –
3 | CCOB(OCC)OCC | inactive | inactive | inactive | inactive | inactive | – | – | – | – | inactive | inactive | inactive | inactive | inactive | inactive | – | – | – | –
4 | C=CCCCCCCC=C | inactive | inactive | inactive | – | – | – | – | inactive | inactive | inactive | inactive | inactive | inactive | – | – | – | – | – | –
5 | COc1ccccc1OCCNCC(O)COc1cccc2[nH]c3ccccc3c12 (stereo unspecified) | – | – | – | – | inactive | 26.6 µM (active) | -52.7% [at 42.5 µM] (inactive) | 16.9 µM (active) | inactive | 49.2 µM (active) | 21.3 µM (active) | 23.9 µM (active) | – | – | inactive | inactive | inactive | 13.3 µM (active) | inactive
6 | CN(C)CCOC(c1ccccc1)c1ccccc1 (tested in a mixture with another compound) | – | – | inactive | – | – | – | – | – | inactive | inactive | inactive | inactive | inactive | – | – | – | – | – | –
7 | CCC1CCCCC1 | – | inactive | inactive | inactive | inactive | inactive | 11.4% (inactive) | inactive | inactive | inactive | inactive | inactive | inactive | inactive | inactive | inactive | inactive | – | inactive
8 | COC(=O)C1=C(C)NC(C)=C(C(=O)OCCCN2CCC(c3ccccc3)(c3ccccc3)CC2)C1c1cccc([N+](=O)[O-])c1 (stereo unspecified) | – | 23.7 µM (active) | 26.6 µM (active) | – | inactive | 10.6 µM (active) | -67.7% [at 42.5 µM] (inactive) | 10.7 µM (active) | inactive | – | – | – | inactive | – | – | – | – | 10.6 µM (active) | inactive
9 | Nc1cc(Cl)c([N+](=O)[O-])cc1O | – | – | – | – | – | inactive | -13.4% (inactive) | – | inactive | – | – | inactive | inactive | inactive | – | – | – | inactive | inactive
10 | Cc1oc(-c2ccccc2)nc1CCOc1ccc(C[C@H](Nc2ccccc2C(=O)c2ccccc2)C(=O)O)cc1 | – | – | – | – | – | inactive | -13.2% (inactive) | inactive | inactive | 80 µM (active) | inactive | inactive | inactive | inactive | – | – | – | – | inactive
11 | CCCCC(CC)COC(=O)c1ccc(O)cc1 (stereo unspecified) | inactive | inactive | inactive | 49 µM (active) | inactive | – | – | 54.7 µM (active) | inactive | 89.4 µM (active) and 80 µM (active) | inactive | inactive | 43.5 µM (active) and 21.9 µM (active) | inactive | – | – | – | – | –
12 | CCCCCCCCCCCCCC[n+]1ccccc1 | – | 9.69 µM (active) | 54.5 µM (active) | 49 µM (active) | inactive | 1.37 µM (active) | -77.5% (inactive) | 4.9 µM (active) | inactive | 56.6 µM (active) | – | 9.77 µM (active) | 38.9 µM (active) | – | – | 48.6 µM (active) | inactive | – | –
